High-throughput results (PubChem)
Most compounds without a hit are left out; they make up all but 9.3% or so of the library.
ELG1 genotox – qHTS screen for small molecules that induce genotoxicity in human embryonic kidney (HEK293T) cells expressing luciferase-tagged ELG1 | HEK293T ELG1-luciferase reporter, luminescence, 16 h | Potency, µM (series often up to 46 µM), for the others: top-dose activity change, positive = activation, actives largely listed as activators | 330,000 tested, 1.3% active; also: % of control where 0% means no effect; nearly all actives have a fitted effect of over 60% in size
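HEK293T cells expressing luciferase-tagged ELG1 were exposed to compound or DMSO vehicle for 16 hr at 37 °C and 5% CO2. Luciferase activity was then measured with ONE-Glo after 30 min at room temperature.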
Rab9 promoter act – qHTS Assay for Rab9 Promoter Activators; Potency, µM (doses to about 9.22 µM), inactives show at the top dose activation, negative = inhibition, most hits filed as activators; 320,000 tested, 2.8% active; Huh7 Rab9 promoter-luciferase reporter, luminescence, 24 h; also: % of control where 0% means no effect; nearly all actives have a fitted effect of over 60% in size
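Luminescence read-out: Huh7 cells stably expressing Rab9-luciferase, treated 24 h with compound at 37 °C, then lysed with luciferase reagent for 10 min at ambient before reading.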
FLuc counter – qHTS profiling assay for firefly luciferase inhibitor/activator using purifed enzyme and Km concentrations of substrates (counterscreen for miR-21 project); 360,000 tested, 6.9% active; Luciferin 4-monooxygenase (Photinus pyralis), P08659; AID 588342, 2011; purified FLuc, Km substrates, luminescence inhibition; Potency, µM (highest dose often 57.5 µM), for the others: top-dose activity change, negative = inhibition, usual class: inhibitors;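 also: plate controls were vehicle for no effect and reference inhibitor for full effect; nearly all actives have a fitted effect of over 55% in size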
Target sequence (P08659 whole entry, looked up): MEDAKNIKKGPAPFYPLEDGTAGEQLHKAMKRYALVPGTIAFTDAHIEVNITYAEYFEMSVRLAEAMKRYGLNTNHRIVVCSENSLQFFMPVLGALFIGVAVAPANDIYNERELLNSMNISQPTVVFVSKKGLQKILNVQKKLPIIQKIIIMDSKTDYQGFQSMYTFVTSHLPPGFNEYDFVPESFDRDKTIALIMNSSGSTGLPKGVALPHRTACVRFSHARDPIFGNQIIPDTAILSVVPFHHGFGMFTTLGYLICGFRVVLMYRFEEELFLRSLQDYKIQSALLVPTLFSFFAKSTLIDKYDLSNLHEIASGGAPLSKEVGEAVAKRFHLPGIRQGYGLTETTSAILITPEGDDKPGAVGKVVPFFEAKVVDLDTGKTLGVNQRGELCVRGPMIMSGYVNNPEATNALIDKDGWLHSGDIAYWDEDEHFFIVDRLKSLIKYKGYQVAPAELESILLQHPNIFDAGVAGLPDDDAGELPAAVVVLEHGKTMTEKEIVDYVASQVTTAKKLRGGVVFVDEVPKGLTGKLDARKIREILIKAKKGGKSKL
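Purified P. pyralis luciferase (10nM final) with 10uM D-luciferin and 10uM ATP (Km levels) in 50mM Tris acetate pH 7.5, 10mM Mg acetate, 0.01% Tween-20, 0.05% BSA; qHTS 6-point titration, ~60 µM downward; luminescence read.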
NPC1 prom act – qHTS Assay for NPC1 Promoter Activators | Huh7 NPC1 promoter luciferase reporter, 24 h | Potency, µM (titrated, usually from 9.22 µM), for inactives: at the top dose activation, usual class: activators | 320,000 tested, 2.4% active | AID 485313, 2010; also: % of control where 0% means no effect; nearly all actives have a fitted effect of over 60% in size
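Luminescence read-out of NPC1 promoter-driven luciferase in stably transfected Huh7 cells; compounds delivered in DMSO and left 24 h at 37C, 5% CO2, qHTS titration format.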
ELG1 repair inh – qHTS screen for small molecules that inhibit ELG1-dependent DNA repair in human embryonic kidney (HEK293T) cells expressing luciferase-tagged ELG1. HEK293T ELG1-luciferase reporter, luminescence, 16 h; DNA damage induced by 5-fluorouridine. Potency, µM (titrated, usually from 46.1 µM), for the others: at the highest dose activity change, negative = inhibition, actives largely listed as inhibitors. 330,000 tested, 2.3% active; also: % is scaled to controls: 0 for no effect and ±100 for the full control effect; nearly all actives have a fitted effect of over 55% in size
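Reporter activity after DNA damage by 5-fluorouridine is monitored. Compound-treated cells incubate 16 hr at 37 °C, then ONE-Glo is added for 30 min before luminescence reading.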
SMN2 splice enh – qHTS Assay for Enhancers of SMN2 Splice Variant Expression; HEK293 SMN2-luciferase splicing reporter, luminescence, 30-36 h; Potency, µM (highest dose often 46.1 µM), for inactives: top-dose activity change, positive = activation, hits mostly activators; 210,000 tested, 2.8% active; also: % of control where 0% means no effect; nearly all actives have a fitted effect of over 55% in size
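qHTS luciferase splicing reporter: luminescence rises when SMN2 exon 7 is included in transfected HEK293 cells. Compound exposure lasted 30-36 h at 37C, with 4.5 mM final sodium butyrate as control, followed by a ONE-Glo read.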
An asterisk follows results filed as active; ? = inconclusive; nt = not tested or not shown; [ ] = dose if it differs, or a comment. Calls follow the shape of the dose curve; as a rule, active = well fitted curve in the direction sought with a large enough effect; inconclusive = small, poorly fitted or top-dose-only effect, or another doubt; inactive = no such curve, though single readings can be large; an effect the other way counts as inactive or inconclusive. Potency is read from the fitted curve at half-maximal effect.

SMILES	ELG1 genotox	Rab9 promoter act	FLuc counter	NPC1 prom act	ELG1 repair inh	SMN2 splice enh
CC(C)c1cc(-c2nc(-c3ccc(Br)cc3)no2)n[nH]1	nt	nt	13µM*	nt	nt	nt
Cc1ccc(C(C(=O)NC(C)(C)C)N(C(=O)CCC(=O)Nc2ccccn2)c2ccccc2F)cc1 (configuration not stated)	-4%	15%	2%	-7%	-1%	nt
CN(C)CCCNC(=O)c1ccc(-c2cc(O)c3ncccc3c2)cc1	14%	-6%	-3%	-4%	?	nt
CCC(=O)OC1=CN(Cc2ccccc2)S(=O)(=O)c2ccccc21	nt	nt	-15%	nt	nt	nt
Cc1ccc(-c2noc(CN3CCC(C(N)=O)CC3)n2)cc1	12%	?	?	?	?	19%
COc1c(C)cc(C(=O)C2CCCN(Cc3ccc(Oc4ncccn4)cc3)C2)cc1C (configuration not stated)	-7%	-7%	-5%	0%	18µM*	nt
O=C(CSc1nnc(NC(=O)c2ccccc2)s1)NCc1ccco1	?	3.2µM*	4.8µM*	2.8µM*	?	nt
Brc1ccccc1OCCCn1cnc2ccccc21	5.8µM*	4µM*	2.4µM*	3.2µM*	?	?
Cc1csc(SCC(=O)c2cc(C)n(Cc3cccs3)c2C)n1	?	0.32µM*	0.17µM*	?	?	-62%
O=C(O)c1cc(Nc2nc(N3CCOCC3)nc(N3CCOCC3)n2)ccc1Cl	-1%	1%	6%	-5%	1%	?
O=C(Cc1ccccc1)Nc1ccc(CN2CCOCC2)cc1	12µM*	?	?	?	?	22µM*
O=C(Nc1ccc2c(c1)OCO2)c1c(F)c(F)c(F)c(F)c1F	-5%	15%	1%[2.3 µM]	1%	-5%	31%
Cc1cc(C(=O)COC(=O)c2cc(O)c3ccccc3c2O)c(C)n1CC1CCCO1 (configuration not stated)	2%	13%	19µM*	8%	0%	1%
CC1CCCC(NC(=O)NC(=O)COC(=O)c2ccc(O)cc2O)C1C (configuration not stated)	-5%	-4%	nt	-1%	-18%	nt
COc1ccc(C(=O)Nc2nc3nc(C)c(Cc4ccccc4)c(=O)n3[nH]2)cc1OC	nt	nt	?	nt	nt	13%
C/C(=N\NC(=O)c1ccc(O)cc1)c1ccc(N2CCOCC2)cc1	4%	4%	?	9%	21%	nt
COc1ccc(C(CNC(=O)COc2cc(C)cc(C)c2)N2CCOCC2)cc1 (configuration not stated)	nt	nt	-7%	nt	nt	nt
COc1ccc2nc(NC(=O)c3ccccc3O)sc2c1	?	0.79µM*	0.13µM*	1.3µM*	?	nt
O=C(/C=C/c1ccccc1)Oc1ccccc1C(=S)N1CCOCC1	-1%	-1%	3%	1%	0%	nt
Clc1cncc(Cl)c1N/N=C/c1ccccc1	6%	-1%	21µM*	28%	22%	nt
CCOC(=O)CSc1nc(N)c(C#N)c(-c2ccc(OC)cc2)c1C#N	7%	3%	-1%	0%	-1%	nt
CC1(C)Cc2nc3sc(C(=O)NCCCO)c(N)c3cc2CS1	?	3.2µM*	15µM*	?	?	14µM*
NS(=O)(=O)c1ccc(CCNC(=O)CNC(=O)c2ccc(Oc3ccccc3)cc2)cc1	-19%	0%	-2%	2%	-17%	nt
Cn1c(SCc2ccc(F)cc2Cl)nc2ccccc2c1=O	-5%	-16%	-11%	-14%	-1%	nt
O=C(Nc1nc2ccccc2[nH]1)c1cccs1	?	1.3µM*	4.8µM*	1.3µM*	?	3.5µM*
SMILES	ELG1 genotox	Rab9 promoter act	FLuc counter	NPC1 prom act	ELG1 repair inh	SMN2 splice enh
O=C(/C=C/c1ccc(Cl)cc1Cl)n1cccn1	16%	-1%	3.8µM*	-1%	11%	15%
CCOC(=O)c1cnc(-c2ccccc2)nc1N	3.3µM*	2µM*	9.5µM*	2.8µM*	?	7.1µM*
c1ccc(-n2nnnc2SCc2cn3ccccc3n2)cc1	-4%	8%	-3%	7%	4%	9%
COc1ccc(NC(=O)C2CCCN(c3nccc(C)n3)C2)cc1 (configuration not stated)	1%	-10%	-1%	-1%	-3%	-8%
Cc1ccc(CNC(=O)CSc2ncc(S(=O)(=O)c3ccc(Br)cc3)c(=O)[nH]2)cc1	nt	nt	6.7µM*	nt	nt	-2%
CN(C)c1ccc(/C=C2\CCC/C(=C\c3ccccc3)C2=O)cc1	?	24%	12µM*	28%	?	18%
Cc1ccc(C)c(NC(=O)CSc2ncc3c(n2)-c2ccc(Cl)cc2N(C)S3(=O)=O)c1	nt	nt	-5%	nt	nt	nt
N#C/C(=C\c1cccs1)C(=O)Nc1nccs1	?	2.8µM*	4.3µM*	3.5µM*	?	?
O=C(CCNC(=O)c1ccccc1Cl)Nc1ccc2c(c1)OCO2	0%	-3%	-9%	3%	15%	1%
CCCCCCCCCCCCCCCC[n+]1cccc2ccccc21	-3%	-51%	-4%	-40%	13µM*	-59%
CCc1c(C)sc2c1CCN(C(=O)Nc1ccc(F)c(Cl)c1)C2c1ccc(F)cc1 (configuration not stated)	nt	nt	1%	nt	nt	nt
CSCCC(NC(=O)c1ccc(C(C)(C)C)cc1)C(=O)OCC(=O)N1CCCC1=O (configuration not stated)	0%	-1%	21µM*	-1%	?	nt
CCOC(=O)N1CCN(c2ccc(C(=O)c3ccccc3)cc2F)CC1	7%	27%	21µM*	?	-12%	-25%
O=C(Nc1ccc2c(c1)OCCO2)Nc1ccc2c(c1)OCO2	?	0.1µM*	0.95µM*	0.4µM*	?	2.5µM*
Cc1ccccc1-c1nc2sc(-c3ccccc3)cc2c(=O)o1	6%	9%	4.8µM*	-34%	19%	-5%
O=C(NCc1ccccc1Cl)c1ccc(CSCc2ccccc2Cl)o1	nt	nt	-16%	nt	nt	nt
